Screening results: PubChem, Broad Institute
Most compounds without a hit are left out; they make up all but 3.8% or so of the library.
HSF1 inh – HSF1 inhibitors in luciferase reporter cells, primary screen, cell-based, NIH3T3, luminescence | 300,000 compounds, 0.77% hits | activity change, negative = inhibition, % at 7.5 µM (by protocol) | NIH3T3-HGL HSE-luciferase, MG132-induced, luminescence 8 h; hits give low values;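 active means more than half of replicate wells show activity change below -50%, luminescence cut by over half; inconclusive means some wells, but at most half, below -50%; inactive means no replicate well below -50%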;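 further: luciferase reports HSF-1 transcriptional activity via heat shock element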
esBAF inh – Bmi1 luciferase reporter increase in mESCs, primary screen, esBAF inhibitor project, mouse ES cells, Bmi1 luciferase knock-in, single point; 350,000 compounds, 2% hits; reporter increase, % at 12.5 µM; 24 h; 100% = twice the neutral-well signal; in the data active means activation above about 40%; inconclusive means no clear call, values can overlap the other calls;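 further: a rise in the Bmi1 reporter signal indicates esBAF inhibition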
HSF1 activator – HSF-1 activators, primary screen, NIH3T3-HGL cells, MG132 stress, luminescence, single point; 300,000 compounds, 1.7% hits; NIH3T3-HGL HSF-1 luciferase reporter, 8 h; 100% = twice DMSO control signal; activation, % at 9 µM;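 active means mean replicate activation of at least 50% with a set share of replicates each reaching 50%; inconclusive means only one of those two conditions met; inactive means mean below 50% and too few replicates reaching it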
Wnt act – Wnt/beta-catenin pathway activators, primary screen, cell-based, plate reader, single point | Wnt/beta-catenin reporter cell assay, activator | activation, % at 9.35 µM | 300,000 compounds, 1.2% hits; in the data active means activation above about 30%, passing the limit was not always enough; inconclusive means no clear call, values can overlap the other calls
MITF TRPM1 HTS – activators of MITF-driven TRPM1 promoter reporter, primary screen, cell-based, SK-MEL-5, luciferase, single point | activation, % at 12.5 µM | SK-MEL-5 TRPM1-promoter luciferase, 24 h; % of positive control, neutral wells = 0 | 300,000 compounds, 0.75% hits;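 active means mean activation of at least 80% with every replicate also reaching 80%; inconclusive means mean reaches 80% but some replicate falls short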
Large screens that a line does not name were inactive.

Cc1cccc(Nc2nc(-c3ccc(F)c(C)c3)cs2)n1	esBAF inh 58, HSF1 activator 67, Wnt act 46
C[C@@H]1CN([C@H](C)CO)S(=O)(=O)c2ccc(-c3cccc(C#N)c3)cc2O[C@@H]1CN(C)C(=O)c1cccnc1	none (no result: HSF1 inh, HSF1 activator, Wnt act, MITF TRPM1 HTS)
C[C@@H]1CN([C@H](C)CO)C(=O)c2cc(NC(=O)CCCN(C)C)ccc2O[C@@H]1CN(C)S(=O)(=O)c1cn(C)cn1	none (no result: HSF1 inh, HSF1 activator, Wnt act, MITF TRPM1 HTS)
Cc1[nH]n(-c2ccccc2)c(=O)c1C(C[N+](=O)[O-])c1ccccc1Cl (configuration not stated)	HSF1 activator 146 (no result: Wnt act)
CCCN(C)C[C@@H]1Oc2ncc(C#CCOC)cc2C(=O)N([C@H](C)CO)C[C@@H]1C	none (no result: HSF1 inh, HSF1 activator, Wnt act, MITF TRPM1 HTS)
Cc1cccc(NC(=O)c2ccc(S(=O)(=O)NCc3ccco3)cc2)n1	esBAF inh 56 (no result: HSF1 inh, HSF1 activator)
COc1cc(/C=C(\C#N)C(=O)Nc2cccc(C(=O)O)c2)ccc1OCc1ccc(Cl)cc1	HSF1 activator 113, Wnt act 34
C[C@@H]1CN([C@H](C)CO)C(=O)c2cc(NS(=O)(=O)c3ccc(F)cc3)ccc2O[C@@H](C)CCCCO[C@@H]1CN(C)C(=O)CCC(F)(F)F	none (no result: HSF1 inh, HSF1 activator, Wnt act, MITF TRPM1 HTS)
COc1ccc(CCNC(=O)CCSCc2ccccc2F)cc1OC	none
N#C/C(=C\c1ccccc1[N+](=O)[O-])c1nc(C2CC2)cs1	HSF1 activator 51 (no result: esBAF inh)
C[C@@H]1CN([C@@H](C)CO)S(=O)(=O)c2ccc(-c3cccnc3)cc2O[C@@H]1CN(C)C	none (no result: HSF1 inh, HSF1 activator, Wnt act, MITF TRPM1 HTS)
COc1ccc(-c2noc(-c3cccs3)n2)cc1OC	esBAF inh 53, Wnt act 60 (no result: MITF TRPM1 HTS)
O=C(Nc1sc2c(c1C(=O)O)CCC2)c1ccc(F)cc1	esBAF inh 63
CC(=O)c1ccc(-c2ccc(C(=O)NCC(c3ccco3)N(C)C)o2)cc1 (configuration not stated)	esBAF inh 80 (no result: HSF1 inh, HSF1 activator)
O=C1/C(=C\c2ccc([N+](=O)[O-])cc2)CCc2ccccc21	HSF1 activator 60 (no result: esBAF inh)
COCCn1c(C)cc(C(=O)COC(=O)c2ccccc2Br)c1C	HSF1 inh -90
CC1CCC(NC(=O)CCNC(=O)c2ccc(Br)cc2)CC1 (configuration not stated)	esBAF inh inconclusive, MITF TRPM1 HTS 82
C/C(=N\NC(=O)c1cc(Br)ccc1O)c1cccs1	Wnt act inconclusive, MITF TRPM1 HTS 80.6
O=C(NC(=S)Nc1ccc2c(c1)OCCO2)c1ccccc1F	esBAF inh 54, HSF1 activator 86, MITF TRPM1 HTS 85
CN(C)c1cccc(C(=O)OCC(=O)N(C)c2ccccc2)c1	none
CC(C)NC(=O)Nc1ccc2c(c1)C(=O)N([C@H](C)CO)C[C@@H](C)[C@H](CN(C)C(=O)Nc1ccc(F)cc1)O2	none (no result: HSF1 inh, HSF1 activator, Wnt act, MITF TRPM1 HTS)
Cc1cc(C2(c3cc(C)c(NC(=O)CN4CCOCC4)c(C)c3)CCCCC2)cc(C)c1NC(=O)CN1CCOCC1	HSF1 inh -57 (no result: esBAF inh, Wnt act, MITF TRPM1 HTS)
COC(=O)CSc1nc2cc(OC)ccc2cc1C#N	HSF1 activator 58 (no result: Wnt act, MITF TRPM1 HTS)
O=C1/C(=C/c2ccccc2)CCCc2ccccc21	esBAF inh 49 (no result: MITF TRPM1 HTS)
Cc1ccc(F)cc1NC(=O)C1CCCN(c2ncccn2)C1 (configuration not stated)	none
O=C(C[C@H]1CC[C@@H](NC(=O)c2ccncc2)[C@H](CO)O1)NCC1CCCCC1	none (no result: HSF1 inh, HSF1 activator, Wnt act, MITF TRPM1 HTS)
CCC(CC)C(=O)NCCc1cc2ccc(C)cc2[nH]c1=O	none
NCCNC(=O)c1c(NC(=O)c2ccccc2)sc2c1CCCC2	esBAF inh 68
CC(=O)c1sc(NC(=O)c2ccco2)nc1-c1ccccc1	esBAF inh 62 (no result: Wnt act)
O=c1[nH]cnc2cc(-c3ccccc3)sc12	esBAF inh 41.8 (no result: Wnt act, MITF TRPM1 HTS)
Cc1ccc(-c2nc3cnccn3c2Nc2ccccc2)o1	esBAF inh 44 (no result: MITF TRPM1 HTS)
C[C@@H]1CCCCO[C@H](CN(C)S(=O)(=O)c2cn(C)cn2)[C@@H](C)CN([C@@H](C)CO)C(=O)c2cc(NC(=O)NC3CCCCC3)ccc2O1	none (no result: HSF1 inh, HSF1 activator, Wnt act, MITF TRPM1 HTS)
CC(=O)Nc1ccc(NC(=O)c2ccccc2Sc2ccc([N+](=O)[O-])cc2Cl)cc1	HSF1 activator 75.9 (no result: Wnt act)
COc1cccc(NC(=S)N(CCC(C)C)C2CCN(C(C)=O)CC2)c1	HSF1 inh -76.3 (no result: MITF TRPM1 HTS)
CCC(=O)Nc1ccc2c(c1)OC[C@@H](C)N(C(=O)COC)C[C@@H](C)[C@@H](OC)CN(C)C2=O	none (no result: HSF1 inh, HSF1 activator, Wnt act, MITF TRPM1 HTS)
C[C@H](CO)N1C[C@H](C)[C@@H](CN(C)S(=O)(=O)c2ccc(F)cc2)Oc2ccc(NC(=O)Cn3cnnn3)cc2C1=O	none (no result: HSF1 inh, HSF1 activator, Wnt act, MITF TRPM1 HTS)
O=C(Nc1ccccc1)OC1CCS(=O)(=O)C1 (configuration not stated)	none (no result: esBAF inh)
COc1cccc(/C=C/C(=O)OCC(=O)c2ccc3c(c2)NC(=O)CO3)c1	none (no result: HSF1 inh, HSF1 activator)
CCN(CC)c1ccc(/C=N/N2CCN(Cc3ccccc3)CC2)cc1	none (no result: esBAF inh)
O=C(Nc1ccccc1)Nc1ccccc1Br	none (no result: esBAF inh)
Nc1ccc(NC(=O)c2cccs2)cc1	none (no result: esBAF inh, MITF TRPM1 HTS)
Fc1ccccc1N=C1NN=C(c2ccccc2)CS1	esBAF inh 53
NC(=O)c1ccccc1OCc1nc2ccccc2s1	Wnt act 42
Nc1nc(NCCc2ccccc2)nc(NCc2ccccc2)c1[N+](=O)[O-]	none (no result: esBAF inh)
CNC(=O)C[C@H]1CC[C@H]2[C@@H](COc3ccc(NC(=O)NC(C)C)cc3C(=O)N2C)O1	none (no result: HSF1 inh, HSF1 activator, Wnt act, MITF TRPM1 HTS)
CN(C)CCCNC(=O)[C@@H]1[C@@H](CO)[C@@H]2Cn3c(ccc(-c4ccc(F)cc4)c3=O)[C@@H]2N1C	none (no result: HSF1 inh, HSF1 activator, Wnt act, MITF TRPM1 HTS)
Cc1ccnc(NC(=O)c2ccc(OCC3CCCO3)cc2)c1 (configuration not stated)	Wnt act 35 (no result: esBAF inh)
Cc1ccc(Cn2cc(-c3ccccc3)nn2)cc1	esBAF inh 57
O=C1/C(=C/Nc2cccc([N+](=O)[O-])c2)CCc2ccccc21	HSF1 activator 73, Wnt act 90 (no result: esBAF inh)
O=C(COc1ccc2ccccc2c1)NNC(=O)Cc1ccccc1	none
COc1ccc(Nc2ccc(Cl)nn2)cc1	none
O=[N+]([O-])c1ccccc1C=NN1CCCCCC1	esBAF inh 47 (no result: HSF1 inh, HSF1 activator)
Cc1cc(NC(=O)c2ccccc2)no1	none
Cc1ccc(C(=O)Nc2ccc3c(c2)nc2n3CCSC2)cc1	Wnt act 33 (no result: MITF TRPM1 HTS)
C=C1CCC[C@]2(C)C[C@H]3OC(=O)C(CNC(CC)CO)[C@H]3CC12 (some centres not stated)	HSF1 activator 142
Cc1cc(NC(=O)c2ccc(C)o2)no1	none
CN(c1ccccc1)c1ccc(/C=N/N2CCOCC2)cc1	HSF1 activator 61, MITF TRPM1 HTS 144 (no result: Wnt act)
C[C@H]1CN([C@@H](C)CO)C(=O)c2cc(/C=C/c3ccccc3)cnc2O[C@@H]1CN(C)C(=O)Nc1ccc(C(F)(F)F)cc1	none (no result: HSF1 inh, HSF1 activator, Wnt act, MITF TRPM1 HTS)
O=C(CSc1nnc(C2CCCCC2)o1)Nc1ccccc1Cl	esBAF inh 62, MITF TRPM1 HTS 109
O=C(NC1CCCCC1)N[C@@H]1CC[C@H](CCNS(=O)(=O)c2ccccc2)O[C@H]1CO	none (no result: HSF1 inh, HSF1 activator, Wnt act, MITF TRPM1 HTS)
Cc1noc(C)c1NC(=O)Nc1ccc2c(c1)C(=O)N([C@@H](C)CO)C[C@@H](C)[C@@H](CN(C)Cc1ccc(C(=O)O)cc1)O2	none (no result: HSF1 inh, HSF1 activator, Wnt act, MITF TRPM1 HTS)
